Hit rate of the full screen: of about 300,000 compounds, about 5,200 (1.7%) were called active.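 Rule for the calls: active = mean replicate activation of at least 50% with a set share of replicates each reaching 50%; inconclusive = only one of those two conditions met; inactive = mean below 50% and too few replicates reaching it.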 Many of the other results were omitted from the sample, so actives are more common in it than they were.
assay: HSF-1 activators, primary screen, NIH3T3-HGL cells, MG132 stress, luminescence, single point (AID 504408); conditions: NIH3T3-HGL HSF-1 luciferase reporter, MG132, 8 h; at 9 µM; active compounds read high; 100% = twice DMSO control signal;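 note: 0% = median of the neutral control wells and 100% = twice that signal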

activation, inactive:
Cn1cc([N+](=O)[O-])c(C(=O)Nc2ccc3c(c2)OCCO3)n1 48.7%
CSc1ccc(/C=N\NC(=O)COc2ccc(Cl)cc2Br)cc1 0.476%
O=C(Nc1ncccc1O)c1ccc(S(=O)(=O)N2CCCCCC2)cc1 3.69%
CCN(CC(=O)NCc1cccs1)C(=O)c1ccc(OC)c(S(=O)(=O)N2CCOCC2)c1 -5.75%
O=C(O)C(c1ccccc1)N1C(=O)/C(=C\c2ccc(-c3cccc(Cl)c3)o2)SC1=S (centres undefined) -2.76%
COc1ccccc1NC(=O)COC(=O)c1ccccc1SCC(=O)N1CCCC1 -2.69%
Cn1c(CCN2CCCC2)nc2cc(NS(=O)(=O)c3ccccc3)ccc21 -1.14%
CCN(c1cccc(C)c1)S(=O)(=O)c1ccc(-c2coc(C)n2)cc1 -1.05%
O=C(Nc1ccncc1)c1c(F)cccc1F -55.9%
O=S(=O)(Nc1ccc(-c2ccc(N3CCOCC3)nn2)cc1)c1cc(Cl)ccc1Cl 12.9%
Nc1cccc(-c2cc(-c3ccccc3)nc(-c3cccc(N)c3)n2)c1 -6.32%
CCN(CC(=O)Nc1c(F)cccc1F)C(=O)c1ccc(S(=O)(=O)N2CCCCC2)cc1 -12.7%
COc1cccc(N2CC(NS(=O)(=O)c3cccs3)CC2=O)c1 (centres undefined) 2.81%
CC(=O)c1c(C)[nH]c(C(=O)N2CCN(S(=O)(=O)c3ccc(F)c(F)c3)CC2)c1C 0.878%
Cc1nn(C)c(C(=O)NNC(=S)NC2CCCCC2)c1Cl 22.3%
O=C(NCc1cccnc1)c1cc(S(=O)(=O)N2CCOCC2)c(Cl)cc1Cl -12.2%
Cc1ccc2c(NC(=O)C3CC3)cccc2n1 -0.793%
CCc1nnc(NC(=O)/C=C/c2ccc(C)o2)s1 3.89%
CCN1C(=O)[C@H]2[C@@H](c3ccc(SC4CCCCC4)c(OC)c3)N[C@@](Cc3ccccc3)(C(=O)OC)[C@H]2C1=O -7.66%
COc1cccc(N2CC(NC(=O)c3ccc4ccccc4c3)CC2=O)c1 (centres undefined) -3.4%
COC(=O)[C@@]12CCCN1[C@H](c1ccc(-c3ccc(F)cc3)c(OC)c1)[C@H]1C(=O)N(C)C(=O)[C@H]12 42.9%
COc1ccc(S(=O)(=O)N2CCOCC2)cc1NC(=O)COc1ccccc1 -3.48%
Cc1ccc(C)c(OCCC(=O)OCC(=O)c2ccc3c(c2)NC(=O)CO3)c1 -12.3%
CC(OC(=O)CNC(=O)c1cccc(F)c1)C(=O)NC1CCCCC1C (centres undefined) -3.7%
COc1ccc(-c2csc3ncnc(N4CCN(S(=O)(=O)c5cccc(F)c5)CC4)c23)cc1 2.84%
Cc1noc(C)c1COc1ccccc1C(=O)N(C)CC(=O)Nc1cccc(F)c1 -1.32%
CC(=O)c1nn(-c2ccc(C)cc2)cc1C(=O)c1cccc(Br)c1 -31.9%
CCOC(=O)c1c(NC(=O)CN2C(=O)NC3(CCC(C)CC3)C2=O)sc(C)c1CC (centres undefined) 2.47%
Cc1ccnc(NC(=O)c2ccoc2C)c1 17.6%
O=[N+]([O-])c1ccccc1/C=C/CN1CCCC(CO)C1 (centres undefined) -4.33%
COc1ccccc1C(=O)NC(=O)COC(=O)c1ccco1 -0.902%
N#C/C(=C/c1cccc([N+](=O)[O-])c1)c1nnc2n1CCCCC2 -2.78%
Cc1ccc(OC(=O)c2cc3ccccc3o2)cc1 5.61%
COc1ccc(C(=O)CCC(=O)Nc2cccnc2)c(OC)c1 11.9%
O=C(c1cc2ccccc2s1)N1CCN(c2ccccn2)CC1 -12%
CCCc1cc(-c2nc(-c3ccc(C)cc3)cs2)ccn1 7.82%
CC(=O)c1c(C)oc2ccc(NS(=O)(=O)c3ccccc3)cc12 18.1%
CC(OC(=O)CNC(=O)c1ccco1)C(=O)Nc1ccc(Cl)cn1 (centres undefined) 0.765%
COc1cc(SC)ccc1C(=O)Nc1nc(C)cs1 -71.7%
CCCCn1c(N)c(N(CC(C)C)C(=O)c2cccc(S(=O)(=O)N3CCN(C(C)=O)CC3)c2)c(=O)[nH]c1=O -4.85%
COc1ccc(C(=O)Nc2c(Cl)cc(Cl)cc2C(=O)N2CCC(C)CC2)cc1 18%
COc1ccccc1N1CCN(S(=O)(=O)c2ccc(Cl)cc2)CC1 4.97%
CC12CCC(=O)N1C(C(=O)NCCN1C(=O)S/C(=C\c3ccccc3F)C1=O)CS2 (centres undefined) 3.07%
Cc1nc(-c2ccc(Cl)cc2)sc1C(=O)NN -2.26%
CN(CC(=O)Nc1cccc(F)c1)C(=O)C1=COCCO1 3.81%
CCOc1ccc2nc(Nc3nc4ccc(NC(C)=O)cc4s3)sc2c1 36.7%
Cc1ccc(C(=O)N/N=C/c2cccc3ccccc23)cn1 15.6%
CCS(=O)(=O)c1ccc2oc(SCC(=O)N3c4ccccc4CC3C)nc2c1 (centres undefined) -9.09%

activation, active:
COCCn1c(SCC(=O)Nc2ccccc2F)nc2c(c1=O)SCC2 54.8%
O=C1c2ccccc2NC(c2ccc(-c3cccc(Cl)c3)o2)N1O (centres undefined) 76.4%
CCc1cc(C(c2ccccc2OC)N2CCOCC2)c(NC(=O)c2ccccc2)s1 (centres undefined) 68.8%
CCOc1ccc2nc(C(=O)N3CCCC(C)C3)sc2c1 (centres undefined) 76.7%
COc1ccc(C2=NN(c3ccccc3)C(c3cccs3)C2)cc1 (centres undefined) 50.9%
CCOC(=O)N1CCN(C(c2cccnc2)c2ccc3cccnc3c2O)CC1 (centres undefined) 67.9%
CCSc1nnc(-c2cc3c(s2)-c2ccccc2CC3)o1 51.8%
CC1(C)CC(N2CCN(C(c3ccccc3)c3ccccc3)CC2)=CC(=[N+]2CCCCC2)C1 59.1%
CCOC(=O)C1=C(c2ccccc2)NC(=S)NC1c1ccc(Cl)cc1 (centres undefined) 63.5%
COc1ccc(C(C(=O)NCC2CCCO2)N(C(=O)Cn2nnc3ccccc32)c2ccc(NC(C)=O)cc2)cc1OC (centres undefined) 84%
O=C(CSc1nnc(-c2c[nH]c3ccccc23)o1)c1ccccc1 54.2%

Reference: PubChem BioAssay AID504408 (Broad Institute, 2011)
